# Compound activity: PubChem, National Center for Advancing Translational Sciences (NCATS)
# An excerpt weighted towards active compounds, which were near 3% of everything screened.
# PLK1 PBD inh: blocks phosphopeptide binding to human PLK1 polo-box domain. AID 720504. Plk1 PBD binding of FITC phosphopeptide, fluorescence polarization. 2.8% of 360,000 active. Potency, µM, for inactives: max response, negative = inhibition, usual class: inhibitors; also: series mostly up to about 57 µM; % is scaled to controls: 0 for no effect and ±100 for the full control effect; nearly all actives have a fitted effect of over 65% in size
# GCN5L2 inh: GCN5L2 (KAT2A) acetyltransferase inhibition | Q92830 | GCN5L2 HAT assay, ThioGlo1 CoA-SH fluorescence | Potency, µM (highest dose often 58.9 µM), for inactives: at the top dose activity change, negative = inhibition, most hits filed as inhibitors | 0.21% of 390,000 active | AID 504327; also: % is scaled to controls: 0 for no effect and ±100 for the full control effect
# Target sequence (Q92830 whole entry, looked up): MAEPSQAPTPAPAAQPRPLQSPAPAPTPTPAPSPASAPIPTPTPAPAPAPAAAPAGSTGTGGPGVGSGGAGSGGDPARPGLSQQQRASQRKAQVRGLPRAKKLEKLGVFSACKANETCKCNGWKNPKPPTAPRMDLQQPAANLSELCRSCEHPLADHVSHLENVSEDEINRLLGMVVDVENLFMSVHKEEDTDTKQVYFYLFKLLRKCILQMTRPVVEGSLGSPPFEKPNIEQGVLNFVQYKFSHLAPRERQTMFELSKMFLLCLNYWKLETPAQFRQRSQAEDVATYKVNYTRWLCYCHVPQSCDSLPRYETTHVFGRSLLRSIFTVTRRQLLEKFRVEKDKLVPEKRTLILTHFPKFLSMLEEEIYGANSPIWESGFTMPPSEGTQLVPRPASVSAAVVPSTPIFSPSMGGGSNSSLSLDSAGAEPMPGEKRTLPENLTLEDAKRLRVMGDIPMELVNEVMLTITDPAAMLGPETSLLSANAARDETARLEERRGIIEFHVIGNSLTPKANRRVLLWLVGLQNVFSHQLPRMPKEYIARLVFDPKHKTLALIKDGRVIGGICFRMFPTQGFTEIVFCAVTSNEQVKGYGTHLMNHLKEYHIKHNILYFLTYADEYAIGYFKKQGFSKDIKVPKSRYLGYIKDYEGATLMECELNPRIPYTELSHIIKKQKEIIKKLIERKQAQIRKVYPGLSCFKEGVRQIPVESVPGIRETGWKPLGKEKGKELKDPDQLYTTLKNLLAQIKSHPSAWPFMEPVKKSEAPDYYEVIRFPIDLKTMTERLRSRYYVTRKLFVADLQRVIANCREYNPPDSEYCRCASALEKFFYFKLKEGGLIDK
#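 Compounds, pin-transferred from DMSO stocks, meet 20nM GCN5L2 for 15 min before the reaction begins with H3(1-25) peptide (75uM) and acetyl-CoA (70uM). Thiol-reactive ThioGlo1 reports CoA release over 20 min at room temperature.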
# VDR inhibitor: blocks the human vitamin D receptor; P11473; VDR-SRC2-3 peptide fluorescence polarization, 2 h; Potency, µM, for inactives: max response, negative = inhibition, actives largely listed as inhibitors; 0.93% of 400,000 active; AID 504847; also: % is scaled to controls: 0 for no effect and ±100 for the full control effect
#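 Fluorescence polarization assay measuring small-molecule disruption of VDR binding to the coregulator peptide SRC2-3. Compounds were pin-transferred (23 nl) into the reagent mix and incubated 2 h at room temperature before reading.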
# USP1 inh: USP1/UAF1 (human) deubiquitinase inhibition; O94782; recombinant USP1/UAF1, Ub-Rhodamine cleavage fluorescence; Potency, µM (top dose mostly 57.1 µM), without a hit: top-dose activity change, negative = inhibition, actives largely listed as inhibitors; 0.23% of 390,000 active; AID 743255; also: % is scaled to controls: 0 for no effect and ±100 for the full control effect; nearly all actives have a fitted effect of over 60% in size
#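 1 nM enzyme complex + cpd, 15 min RT; start with Ub-Rho 150nM final; kinetic fluorescence ex 480/em 540, 6 reads q60 s. Buffer 50mM HEPES pH 7.8, 0.5mM EDTA, 0.1 mg/ml BSA, 1mM TCEP, 0.01% Tween-20.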
# TSG101-PTAP inh: blocks PTAP/TSG101 interaction to inhibit HIV-1 budding; Q99816; Fluorescence polarization, FITC-PTAP peptide / Tsg101 binding; Potency, µM (titrated, usually from 115 µM), for the others: at the highest dose activity change, negative = inhibition, actives largely listed as inhibitors; 340,000 tested, under 10 active; AID 493005; active = well fitted inhibition curve with a large enough effect in the main read-out, with a control signal flat, not every such curve was filed as active; inconclusive = small, poorly fitted or top-dose-only effect, or effect the other way, or a change in a side signal; inactive = no such curve, though single readings can be large or run the other way; also: % of control where 0% means no effect
#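 Steps: Tsg101 binding domain dispensed (10 uM final), compounds pinned in DMSO, FITC-labeled PTAP-motif peptide added (50 nM final); after 20 min binding at room temperature, polarization measured.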
# TbPYK confirm: confirmation of Trypanosoma brucei pyruvate kinase inhibitors; recombinant TbPYK, Kinase-Glo ATP luminescence; 67% of 890 active; shares compounds with PLK1 PBD inh; AID 720569; Potency, µM (series often up to 76.9 µM), for inactives: at the top dose activity change, negative = inhibition, actives largely listed as inhibitors; also: % is scaled to controls: 0 for no effect and ±100 for the full control effect; nearly all actives have a fitted effect of over 70% in size
# TbPYK orthogonal: TbPYK inhibition, orthogonal confirmation | 62% of 890 active | Potency, µM (top dose mostly 76.9 µM), for inactives: top-dose activity change, negative = inhibition, hits mostly inhibitors | recombinant TbPYK, ADP-Glo luminescence, 60 min | shares compounds with PLK1 PBD inh; also: % is scaled to controls: 0 for no effect and ±100 for the full control effect; nearly all actives have a fitted effect of over 75% in size
# * marks the source's active call; other numbers are inactive results; ? = inconclusive; . = no result given. Unless noted, calls follow the shape of the dose curve; as a rule, active = well fitted curve in the direction sought with a large enough effect; inconclusive = small, poorly fitted or top-dose-only effect, or another doubt; inactive = no such curve, though single readings can be large; an effect the other way counts as inactive or inconclusive. Potency is read from the fitted curve at half-maximal effect.
SMILES,PLK1 PBD inh,GCN5L2 inh,VDR inhibitor,USP1 inh,TSG101-PTAP inh,TbPYK confirm,TbPYK orthogonal
N#Cc1c(NC(NC(=O)c2ccco2)C(=O)c2ccccc2)sc2c1CCCC2 (stereo unspecified),-20.1%,-21.6%,-28.3%,?,-8.3%,?,3.55µM*
CCc1cccc(NC(=O)CSC2=NS(=O)(=O)c3ccccc32)c1,10.6µM*,-2.2%,12.6µM*,-6.0%,-2.2%,17.8µM*,17.8µM*
O=S(=O)(c1ccccc1)c1nnn2c1nc(NCc1ccccc1)c1sccc12,.,-1.9%,10.8%,-0.7%,.,.,.
COc1cc(C)c(C(=O)Oc2cc(C)c(C(=O)O)c(O)c2C)c(O)c1C(=O)O,-4.9%,-11.8%,-8.5%,?,-4.8%,.,.
O=C(CCC1CCCCC1)NCCN1C2=NC[C@H](Cc3ccccc3)N2C[C@H]1Cc1ccc(O)cc1,-14.5%,7.3%,3.8%,-10.9%,-6.2%,.,.
CN(C)C(CNC(=O)c1cc2ccccc2o1)c1ccco1 (stereo unspecified),-4.7%,-0.2%,3.2%,-11.7%,-0.1%,.,.
CCOC(=O)C1CCN(C(c2ccccc2)c2c(O)cc(C)n(Cc3ccco3)c2=O)CC1 (stereo unspecified),.,-10.6%,11.3%,-14.7%,.,.,.
O=c1cc(O)n(-c2ccccc2)c(=S)[nH]1,3.36µM*,0.8%,-21.8%,-8.4%,-0.2%,?,-20.7%
O=C(N/N=C/c1ccc[nH]1)c1ccc(Cl)cc1,-3.7%,-0.5%,-13.6%,5.5%,-3.5%,.,.
Cc1onc(C(=O)Nc2sc3c(c2C(N)=O)CCCC3)c1[N+](=O)[O-],10.6µM*,-14.4%,79.4µM*,-13.5%,-3.2%,15.8µM*,17.8µM*
COc1ccc(N2CCN(C(=O)c3cc(S(=O)(=O)N4CCCCCC4)cn3C)CC2)cc1,.,19.9%,7.2%,-28.9%,.,.,.
CCOC(=O)c1c(NC(=S)Nc2ccccc2)sc2c1CC(C)(C)SC2,?,-7.1%,-0.3%,-14.6%,-1.1%,.,.
C/C(Cn1nc([N+](=O)[O-])cc1C)=N\NC(=O)COc1c(Cl)cc(Cl)cc1Cl,-8.6%,15.1%,-7.1%,-8.5%,-2.0%,2.1%,-2.9%
CC(=O)/C(=N\Nc1ccc(Cl)cc1Cl)Sc1nnc(-c2ccccc2)n1-c1ccccc1,-8.6%,32.7%,-12.2%,-15.9%,-1.1%,?,14.1µM*
COc1ccc(Cc2c(-c3ccco3)nc3ccc(Br)cn23)c(C)c1,23.8µM*,.,.,.,.,?,?
Cc1ccc(/C=C/C(=O)Nc2cccc3ncccc23)o1,?,-3.1%,-7.1%,-9.9%,-0.8%,?,?
O=C(O)c1ccccc1Oc1ccc(Oc2ccccc2)cc1,-6.5%,-0.6%,-26.8%,-22.5%,-1.4%,.,.
Cc1cc(C2=NNC(=Nc3ccccc3)SC2)c(C)n1C,-5.0%,-4.1%,-8.5%,-26.5%,-4.1%,?,14.1µM*
COc1ccccc1-c1cncnc1N(C)Cc1ccco1,.,-11.3%,?,.,.,.,.
CCCCCC1(C)NC(=S)N(c2ccccc2)N1 (stereo unspecified),-10.4%,?,?,-11.6%,-6.4%,.,.
CC1(C(=O)NCCC(F)(F)F)Cc2c(-c3cccc(C(N)=O)c3)ccnc2O1 (stereo unspecified),-11.7%,.,.,.,.,5.9%,-1.6%
CCOc1ccccc1Nc1nc(N)nc(CSc2nccc(C)n2)n1,-2.5%,1.9%,-8.1%,-15.8%,-7.5%,.,.
CCCCN(CCCC)C(=O)c1sc2nc(N3CCOCC3)c3c(c2c1N)CCCC3,29.9µM*,-13.4%,?,-8.6%,-2.0%,1.58µM*,3.16µM*
COc1cc(CNCCCN2CCOCC2)cc(Br)c1OCc1ccc(Cl)cc1,1.2%,1.1%,-2.8%,-20.5%,-3.6%,.,.
CCCn1nnnc1NCc1ccccc1C,-8.1%,-2.1%,-11.7%,?,0.0%,.,.
SMILES,PLK1 PBD inh,GCN5L2 inh,VDR inhibitor,USP1 inh,TSG101-PTAP inh,TbPYK confirm,TbPYK orthogonal
CCOC(=O)CN=C1CC(C)(C)CC2=C1Sc1ncnc(N(C)C)c1N2,-20.5%,-7.6%,-13.0%,-10.1%,-1.4%,20µM*,14.1µM*
CNc1nc(-c2ccccc2)[n+](-c2ccc(C)cc2)s1,1.5µM*,7.94µM*,?,-14.7%,-4.8%,1µM*,1.78µM*
O=c1[nH]c2ccc(Cl)cc2c(-c2ccccc2)c1SC(=S)N1CCOCC1,26.7µM*,-1.2%,89.1µM*,-7.5%,-1.6%,4.47µM*,5.62µM*
COC(=O)c1sc(NC(=O)c2cc(-c3ccccc3)nc3ccccc23)c(C#N)c1C,2.67µM*,?,?,-8.5%,-2.2%,7.08µM*,7.08µM*
CCN1C(=O)/C(=C/C=C2\C=CN(CC)c3ccccc32)SC1=S,-9.8%,1.2%,-1.8%,?,0.1%,22.4µM*,?
COCCn1c(=S)[nH]c2sc3c(c2c1=O)CCCC3,-13.7%,-24.2%,-18.3%,-25.0%,1.7%,10µM*,10µM*
CCOc1ccc(-c2c(=O)n(O)c3ccccc3[n+]2[O-])cc1,?,-16.4%,-6.0%,-6.7%,1.5%,?,-14.6%
c1coc(-c2nc3ccccc3nc2-c2ccco2)c1,?,-19.9%,?,-17.3%,-11.0%,14.1µM*,17.8µM*
CCOc1ccc(C2CC(=O)NC(NC(=O)c3cccc(Cl)c3)=N2)cc1 (stereo unspecified),.,0.9%,13.8%,-25.3%,.,.,.
COc1ccc2nc(Nc3sc4c(c3C(N)=O)CCCC4)sc2c1,?,-9.8%,?,-13.6%,-0.9%,6.31µM*,7.94µM*
CCn1nnc2cc(C(=O)Nc3cc(C)ccc3C)ccc21,.,-7.0%,13.3%,-11.5%,.,.,.
COc1ccc(NC(=O)c2cccc(N3CCCS3(=O)=O)c2)cc1OC,.,-3.7%,-1.0%,-4.7%,.,.,.
COCCn1c(SCCN2CCOCC2)nc2c1c(=O)[nH]c(=O)n2C,11.9µM*,1.5%,?,-19.1%,2.6%,10µM*,14.1µM*
O=C(CSc1ccccc1)NCCc1ccccc1,-6.7%,-1.2%,-0.4%,-13.0%,-5.2%,.,.
O=C(O)c1ccc(CSc2nnc(-c3cccnc3)n2-c2ccc(Br)cc2)cc1,-14.1%,0.2%,16.8%,0.5%,-15.8%,2.51µM*,3.55µM*
O=C(NCC(O)c1ccccc1)c1ccc(Cl)c(S(=O)(=O)N2CCCC2)c1 (stereo unspecified),-6.9%,1.1%,-10.7%,0.9%,-2.5%,.,.
Cc1ccc(Cl)cc1N1CCN(C(=O)c2cnn(C)c2C2CCN(C(=O)OC(C)(C)C)CC2)CC1,.,4.3%,2.2%,-6.4%,.,.,.
